Counter-ions that a name gives are not always drawn.
Assays:
Conditions in all cases: 20 µM
[1] = tested on: Salmonella enterica typhimurium; experiment: growth AUC normalised to DMSO control (fraction of control); higher = less growth inhibition, active = hit call of the paper
Procedure, shortened: (§1)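 For the AUC endpoint, growth curves were integrated by the trapezoidal rule up to the exponential-to-stationary transition and normalised to DMSO controls on the same plate. The curves came from OD578 readings taken hourly for 24 h, in three biological replicates. Pathogens had been passaged anaerobically twice and inoculated at an OD578 of 0.01 into pre-reduced mGAM plates carrying 20 μM compound and 1% DMSO, sealed with breathable membranes. Medium for Haemophilus parainfluenzae also contained hemin and NAD.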

[2] = tested on: Shigella flexneri; experiment: as above
Procedure, shortened: as §1

[3] = tested on: Vibrio cholerae; experiment: as above
Procedure, shortened: as §1

[4] = tested on: Yersinia pseudotuberculosis; experiment: as above
Procedure, shortened: as §1

[5] = tested on: P. vulgatus RND KO; experiment: growth AUC normalised to DMSO control (median) (fraction of control); higher = less growth inhibition, active = hit call of the paper
Procedure, shortened: (§2)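 For normalised area under the curve, growth curves were truncated at entry into stationary phase, integrated by the trapezoidal rule and divided against vehicle wells on the same plate. The curves came from strains passaged twice overnight without oxygen and then grown in mGAM in 96-well plates at a starting OD578 of 0.01. Each well held an approved-drug library compound at 20 μM with 1% DMSO, and OD578 was read hourly for 24 h in an anaerobic incubator. Values are medians of three biological replicates.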

[6] = tested on: P. vulgatus WT; experiment: as above
Procedure, shortened: as §2

[7] = tested on: S. enterica typhimurium WT; experiment: as above
Procedure, shortened: as §2

[8] = tested on: S. enterica typhimurium tolC KO; experiment: as above
Procedure, shortened: as §2

Measured: growth AUC normalised to DMSO control
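Wherever growth AUC normalised to DMSO control (median) is given: active when median AUC fell below 0.1.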

C#C[C@]1(O)CC[C@H]2[C@@H]3CCC4=C(CCC(=O)C4)[C@H]3CC[C@@]21C [Norethynodrel]
inactive: [1] 1 | [2] 1 | [3] 0.994 | [4] 0.992 | [5] 0.992 | [6] 1.01 | [7] 0.996 | [8] 0.993

CCOC(=O)[C@@](C)(N)Cc1ccc(O)c(O)c1 [Methyldopate hydrochloride]
inactive: [1] 0.999 | [2] 1.04 | [3] 1.06 | [4] 1.02 | [5] 0.964 | [6] 1.02 | [7] 1.01 | [8] 1.02

CC(=O)Oc1cc(C(C)C)c(OCCN(C)C)cc1C [Moxisylyte hydrochoride]
inactive: [1] 0.992 | [2] 0.992 | [3] 0.991 | [4] 0.99 | [5] 0.999 | [6] 1 | [7] 1.01 | [8] 1

NC(=O)NC1NC(=O)NC1=O (stereo not given) [Allantoin]
inactive: [1] 1 | [2] 0.996 | [3] 1.05 | [4] 0.989 | [5] 0.999 | [6] 1.01 | [7] 0.994 | [8] 0.998

COc1ccc(C(=O)NCc2cccnc2)cc1C(=O)NCc1cccnc1 [Picotamide monohydrate]
inactive: [1] 0.989 | [2] 0.968 | [3] 0.992 | [4] 0.984 | [5] 1 | [6] 1.01 | [7] 0.995 | [8] 0.998

OC(CCN1CCCCC1)(c1ccccc1)c1ccccc1 [Pridinol methanesulfonate salt]
inactive: [1] 0.993 | [2] 1.02 | [3] 1.07 | [4] 0.988 | [5] 0.963 | [6] 0.953 | [7] 0.991 | [8] 0.994

CN[C@H]1CC[C@@H](c2ccc(Cl)c(Cl)c2)c2ccccc21 [Sertraline]
inactive: [1] 0.992 | [2] 0.978 | [3] 0.928 | [4] 1.01 | [5] 0.998 | [6] 1.02 | [7] 0.999 | [8] 0.945

CC(=O)O[C@]1(C(C)=O)CC[C@H]2[C@@H]3C=C(C)C4=CC(=O)CC[C@]4(C)[C@H]3CC[C@@]21C [Megestrol acetate]
inactive: [1] 1.02 | [2] 1.12 | [3] 1.1 | [4] 1.05 | [5] 0.992 | [6] 0.999 | [7] 1.01 | [8] 0.931

CCCCNc1c(C(=O)OCC)c(C)nc2c1cnn2CC [Tracazolate hydrochloride]
inactive: [1] 1 | [2] 1.03 | [3] 1.04 | [4] 0.996 | [5] 0.978 | [6] 0.983 | [7] 0.999 | [8] 0.952

Nc1nc2n[nH]nc2c(=O)[nH]1 [Azaguanine-8]
inactive: [1] 1.01 | [2] 1.05 | [3] 1.01 | [4] 0.996 | [5] 1.01 | [6] 0.999 | [7] 0.987 | [8] 1.01

Oc1ccc(OCc2ccccc2)cc1 [Monobenzone]
inactive: [1] 0.975 | [2] 0.941 | [3] 0.982 | [4] 0.974 | [5] 0.981 | [6] 0.992 | [7] 0.996 | [8] 0.977

CN1[C@@H]2CC[C@H]1C[C@@H](OC(c1ccccc1)c1ccccc1)C2 [Benztropine mesylate]
inactive: [1] 1 | [2] 1.01 | [3] 1 | [4] 1.01 | [5] 0.944 | [6] 0.904 | [7] 0.998 | [8] 0.195

CN1CCC(=C2c3ccccc3Sc3ccccc32)CC1 [Pimethixene maleate]
inactive: [1] 0.988 | [2] 0.948 | [3] 0.853 | [4] 1.02 | [5] 0.812 | [6] 0.776 | [7] 1 | [8] 0.956

CCCCOc1ccc(OCCCN2CCOCC2)cc1 [Pramoxine hydrochloride]
inactive: [1] 0.998 | [2] 1.01 | [3] 1 | [4] 0.983 | [5] 1.04 | [6] 1.03 | [7] 1 | [8] 0.988

C[C@H](CCC(=O)O)[C@H]1CC[C@H]2[C@@H]3CC[C@@H]4C[C@H](O)CC[C@]4(C)[C@H]3CC[C@]12C [Lithocholic acid]
inactive: [1] 1.01 | [2] 1.02 | [3] 1.04 | [4] 1.02 | [5] 1.01 | [6] 1.03 | [7] 1 | [8] 0.995

CC(C(=O)O)c1cccc(Oc2ccccc2)c1 (stereo not given) [Fenoprofen calcium salt dihydrate]
inactive: [1] 0.995 | [2] 0.924 | [3] 0.945 | [4] 0.987 | [5] 0.99 | [6] 0.983 | [7] 1 | [8] 0.995

CNCCC=C1c2ccccc2CCc2ccccc21 [Nortriptyline hydrochloride]
inactive: [1] 0.998 | [2] 0.991 | [3] 0.937 | [4] 0.992 | [5] 0.99 | [6] 1.01 | [7] 1 | [8] 0.971

CN1C(=O)CC(c2ccccc2)C1=O (stereo not given) [Phensuximide]
inactive: [1] 1.01 | [2] 1.04 | [3] 1.03 | [4] 1.02 | [5] 1.02 | [6] 1.04 | [7] 1 | [8] 0.993

CC#C[C@]1(O)CC[C@H]2[C@@H]3CCC4=CC(=O)CCC4=C3[C@@H](c3ccc(N(C)C)cc3)C[C@@]21C [Mifepristone]
inactive: [1] 1.01 | [2] 0.988 | [3] 0.994 | [4] 1.01 | [5] 0.93 | [6] 0.954 | [7] 0.999 | [8] 0.92

CC[C@H](C)[C@H](N)C1=N[C@H](C(=O)N[C@@H](CC(C)C)C(=O)N[C@H](CCC(=O)O)C(=O)N[C@H](C(=O)N[C@H]2CCCCNC(=O)[C@H](CC(N)=O)NC(=O)[C@@H](CC(=O)O)NC(=O)[C@H](Cc3cnc[nH]3)NC(=O)[C@@H](Cc3ccccc3)NC(=O)[C@H]([C@@H](C)CC)NC(=O)[C@@H](CCCN)NC2=O)[C@@H](C)CC)CS1 [Bacitracin]
inactive: [1] 0.996 | [2] 0.98 | [3] 1.15 | [4] 0.976 | [5] 0.137 | [6] 0.104 | [7] 1.01 | [8] 1.01

C[C@@H](c1ncncc1F)[C@](O)(Cn1cncn1)c1ccc(F)cc1F [Voriconazole]
inactive: [1] 0.984 | [2] 0.959 | [3] 0.955 | [4] 1 | [5] 1.02 | [6] 1.02 | [7] 1 | [8] 0.998

Cc1oncc1C(=O)Nc1ccc(C(F)(F)F)cc1 [Leflunomide]
inactive: [1] 0.989 | [2] 0.988 | [3] 0.914 | [4] 1 | [5] 0.957 | [6] 1 | [7] 0.996 | [8] 0.896

CC(=O)O[C@H]1C(=O)[C@@]2(C)[C@H]([C@H](OC(=O)c3ccccc3)[C@]3(O)C[C@H](OC(=O)[C@H](O)[C@@H](NC(=O)c4ccccc4)c4ccccc4)C(C)=C1C3(C)C)[C@]1(OC(C)=O)CO[C@@H]1C[C@@H]2O [Paclitaxel]
inactive: [1] 1.02 | [2] 1.01 | [3] 1.02 | [4] 0.998 | [5] 0.881 | [6] 0.8 | [7] 1.01 | [8] 1.02

CCN(CC)CC#CCOC(=O)C(O)(c1ccccc1)C1CCCCC1 (stereo not given) [Oxybutynin chloride]
inactive: [1] 0.977 | [2] 0.944 | [3] 0.935 | [4] 0.981 | [5] 0.976 | [6] 0.986 | [7] 0.999 | [8] 0.946

CN(C)CCC=C1c2ccccc2COc2ccccc21 [Doxepin hydrochloride]
inactive: [1] 1 | [2] 0.977 | [3] 0.899 | [4] 0.994 | [5] 0.976 | [6] 0.962 | [7] 0.997 | [8] 0.977

CN(C)CCCN1c2ccccc2CCc2ccccc21 [Imipramine hydrochloride]
inactive: [1] 0.998 | [2] 0.994 | [3] 0.935 | [4] 1.01 | [5] 1 | [6] 0.998 | [7] 1.02 | [8] 0.984

CCOCCn1c(N2CCCN(C)CC2)nc2ccccc21 [Emedastine difumarate]
inactive: [1] 0.995 | [2] 0.997 | [3] 0.992 | [4] 0.996 | [5] 1.03 | [6] 1.05 | [7] 1 | [8] 0.989

COc1ccc2[nH]c([S+]([O-])Cc3ncc(C)c(OC)c3C)nc2n1 (stereo not given) [Tenatoprazole]
inactive: [1] 0.988 | [2] 1 | [3] 0.894 | [4] 0.998 | [5] 1.03 | [6] 1.06 | [7] 1 | [8] 0.963

CCN(CC)Cc1cc(Nc2ccnc3cc(Cl)ccc23)ccc1O [Amodiaquine dihydrochloride dihydrate]
inactive: [1] 0.974 | [2] 1.02 | [3] 1 | [4] 0.966 | [5] 1 | [6] 0.961 | [7] 0.982 | [8] 1

CC(=O)OCC(=O)[C@@]1(O)[C@H](C)C[C@H]2[C@@H]3CCC4=CC(=O)C=C[C@]4(C)[C@@]3(F)[C@@H](O)C[C@@]21C [Dexamethasone acetate]
inactive: [1] 1 | [2] 1 | [3] 1 | [4] 0.999 | [5] 0.993 | [6] 1.02 | [7] 1.01 | [8] 0.998
